Screening results as filed in PubChem BioAssay.
FMDV antiviral – blocks foot and mouth disease virus; FMDV antiviral cell-based qHTS; Potency, µM (titrated, usually from 57.9 µM), inactives show top-dose activity change, negative = inhibition, most hits filed as inhibitors; 410,000 tested, 1.2% active; AID 1159524; calls by dose curve; tested in HEK293T cells; note: read-out not given here; potency is the fitted concentration of half-maximal effect; nearly all actives have a fitted effect of over 45% in size
LASV entry inh – inhibitors of Lassa virus binding or cell entry. Lassa virus pseudotype entry inhibition, cell reporter. 300,000 tested, 1.2% active. Potency, µM (highest dose often 37.9 µM), without a hit: top-dose activity change, negative = inhibition, hits mostly inhibitors; calls by dose curve; tested in HEK293 cells; note: potency is the fitted concentration of half-maximal effect; nearly all actives have a fitted effect of over 50% in size
HCMV antiviral – human cytomegalovirus inhibition | HFF cells, HCMV-luciferase reporter, 72 h; hits give low values | activity change, negative = inhibition, % at 57.5 µM | 410,000 tested, 4.5% active | AID 1259415; in the data active = activity change below about -60%; inconclusive = no clear call, values can overlap the other calls; inactive = above about -39%
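After 16 h attachment at 37C, HFF cells received test compound and HCMV-luciferase (1 PFU/cell); reporter luminescence read 72 h later, data normalized against buffer-only and known inhibitor Salinomycin.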
Vaccinia Venus – vaccinia inhibition (Venus reporter). Vaccinia virus Venus reporter expression, fluorescence. Potency, µM (doses to about 36.5 µM), inactives show top-dose activity change, negative = inhibition, hits mostly inhibitors. 330,000 tested, 0.46% active; calls by dose curve; tested in A549 cells; note: potency is the fitted concentration of half-maximal effect; nearly all actives have a fitted effect of over 30% in size
Marburg entry inh – inhibitors of Marburg virus binding or cell entry; AID 540276; Potency, µM (doses to about 37.8 µM), for inactives: at the highest dose activity change, negative = inhibition, most hits filed as inhibitors; Marburg virus pseudotyped entry inhibition, cell reporter; 300,000 tested, 1.8% active; calls by dose curve; tested in HEK293 cells; note: potency is the fitted concentration of half-maximal effect
VACV mCherry inh – inhibitors of vaccinia virus infection (mCherry reporter signal). Vaccinia virus mCherry reporter infection, fluorescence. Potency, µM (top dose mostly 36.5 µM), inactives show top-dose activity change, negative = inhibition, hits mostly inhibitors. 310,000 tested, 0.63% active. AID 720579; calls by dose curve; tested in A549 cells; note: potency is the fitted concentration of half-maximal effect; nearly all actives have a fitted effect of over 35% in size
Numbers without * were called inactive; i = inactive; u = inconclusive; x = not tested or not shown; ! = not active in a repeat; [ ] = another dose, or the depositor's remark. Hits are enriched below; roughly 6.5% of the tested compounds scored in any of these assays. % is set by controls: 0 for no effect and ±100 for the full control effect.

SMILES	FMDV antiviral	LASV entry inh	HCMV antiviral	Vaccinia Venus	Marburg entry inh	VACV mCherry inh
COc1ccc2c(c1)/C(=C/c1cnc[nH]1)C(=O)N2	15%	u	-97*	7.1µM*	u	3.5µM*
COC(=O)C1=C(C)N(C)C(=NCc2ccc(OC)cc2)NC1c1ccc(F)cc1 (stereo unspecified)	x	x	-4	x	x	x
COc1ccc(-c2oc3ncnc(NCCCN(C)C)c3c2-c2ccc(OC)cc2)cc1	u	x	-84*	x	x	x
COc1ccc(N2CCN(C3CCCN(S(=O)(=O)c4ccc(C)cc4C)C3)CC2)cc1 (stereo unspecified)	22%	x	-73*	x	x	x
CN(C)[C@@H]1CC[C@@]23CCCN2C(=O)CCC[C@H]3[C@H]1Cc1ccccc1	x	x	2	x	x	x
CCCN1CNc2c(c(=O)[nH]c(=S)n2CCc2ccccc2Cl)C1	x	x	x	-13%	x	i
Nc1c(C(=O)NCc2ccco2)c2nc3ccccc3nc2n1CCN1CCCCC1	x	-2%	-68*	-20%	8.2µM*	-12%
Cc1ccc2c(c1)C(C1(O)C(=O)N(Cc3ccccc3)c3ccccc31)C(=O)N2C (stereo unspecified)	x	x	3	x	x	x
Cc1ccc(C2=Nc3ccccc3N(CC(=O)NCc3ccc(F)cc3)C(=O)C2)cc1C	12%	1%[46.1 µM]	1	-20%	x	u
COc1ccc(C(=O)NCCN2Cc3cc(C)ccc3OC(C)C2)c(OC)n1 (stereo unspecified)	5%	x	x	2%	x	-1%
NC(=O)C1CCN(CC(=O)c2c[nH]c3ccc(F)cc23)CC1	-17%	10%	6	-1%	5%	-11%
O=C(c1cncs1)N(Cc1cc2cc3c(cc2nc1N1CCOCC1)CCC3)CC1CCCO1 (stereo unspecified)	11%	x	x	-2%	x	-7%
COc1ccc2c3n([n+]([O-])c2c1)C(C)CN=C3c1ccc(Cl)cc1 (stereo unspecified)	x	x	50	x	x	x
O=C1COc2ccc(-c3csc(=Nc4ccc(OC(F)F)cc4)n3CC3CCCO3)cc2N1 (stereo unspecified)	22µM*	u	-94*	x	-15%	x
CCCCc1nc2ccccc2c(=O)n1-c1ccc(Cl)cc1[N+](=O)[O-]	-3%	28%	-62*	x	u	x
CSc1ccc(CCNC(=O)Cn2ncn3c(cc4ccccc43)c2=O)cc1	-7%	x	3	-9%	21%[46.1 µM]	-13%
O=C(Nc1ccc2nc(SCC(=O)N3CCc4ccccc43)sc2c1)c1ccc(F)cc1	0%	-2%[46.1 µM]	-63*	u	2%[46.1 µM]	u
COc1ccc(CCC(=O)NCCc2csc(-c3cccc(F)c3)n2)cc1	-16%	11%[46.1 µM]	17	-10%	x	-21%
CCN(CC)S(=O)(=O)c1ccc(C(=O)Nc2nc3c(Cl)cc(Cl)cc3s2)cc1	-4%	u	4	u	x	u
COc1ccc(C(=O)NC(c2ccc(OC)c(OC)c2)c2cc(Cl)c3cccnc3c2O)cc1 (stereo unspecified)	x	x	x	u	x	4.5µM*
Nc1c(C(=O)NCc2ccc3c(c2)OCO3)c2nc3ccccc3nc2n1CCCN1CCOCC1	x	u	-19	u	u	u
Cc1ccc(S(=O)(=O)C=CS(=O)(=O)c2ccc(C)cc2)cc1	u	x	u	-21%	x	u
Clc1cccc(N2Cc3cc(-c4ccccc4)ccc3-n3nncc3C2)c1	u	x	-108*	5%	x	1%
Cn1cc(C(=O)Nc2ccc(C#N)cc2)c2ccccc2c1=O	-2%	11%	-67*!	0%	u	14%
CN(C)c1ccc(/C=C/c2nc3ccccc3s2)c(Cl)c1	x	x	x	-5%	x	-15%
COCC1CCCCN1C(=O)c1cc(COc2ccc3ncccc3c2)on1 (stereo unspecified)	u	x	-84*	x	x	x
